Data reported in PubChem BioAssay (EPA / NIEHS).
Several values for one entry are separate records, joined by “and”; a condition that tells them apart may be missing. Identical values can stand only once. Results filed as inconclusive are left out. More than one record can exist for a structure, and the calls need not agree. Activity calls are given as the source filed them. The calls were made as follows: active = hit-call score of the fitted dose curve at least 0.9, where 1 is the maximum; inconclusive = response in the unintended direction; inactive = score below 0.9.

How the values were obtained:
[1] = biological target: human Phosphatase and Tensin Homolog (PTEN), PTEN (gene 5728) (UniProt P60484); assay: NVS_ENZ_hPTEN: NovaScreen (NVS) Enzymatic Assay for human Phosphatase and Tensin Homolog (PTEN) (AID 2283203)
Chain of human Phosphatase and Tensin Homolog (PTEN), PTEN (gene 5728) (P60484 whole entry, looked up): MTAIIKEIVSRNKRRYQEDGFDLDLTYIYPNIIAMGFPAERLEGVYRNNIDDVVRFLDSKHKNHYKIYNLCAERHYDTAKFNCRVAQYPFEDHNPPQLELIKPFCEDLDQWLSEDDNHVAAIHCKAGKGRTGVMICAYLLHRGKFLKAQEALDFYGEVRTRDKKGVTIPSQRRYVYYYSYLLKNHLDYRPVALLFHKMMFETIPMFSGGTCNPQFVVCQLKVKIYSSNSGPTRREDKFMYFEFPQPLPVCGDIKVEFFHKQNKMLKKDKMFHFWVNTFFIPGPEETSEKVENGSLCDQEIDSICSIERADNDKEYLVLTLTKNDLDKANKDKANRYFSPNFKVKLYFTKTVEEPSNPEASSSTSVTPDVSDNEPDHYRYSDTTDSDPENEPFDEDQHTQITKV
How it was run: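 Loss of fluorescent product signal after mobility-shift separation reports PTEN activity, recombinant human enzyme, 1 h after compound addition. Single 25 uM duplicate screen, then concentration-response on actives; DMSO baseline.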

[2] = biological target: Tyrosine-protein phosphatase non-receptor type 12 (Homo sapiens) (UniProt Q05209); assay: NVS_ENZ_hPTPN12: NovaScreen (NVS) Enzymatic Assay for human Protein Tyrosine Phosphatase Non-receptor Type 12 (PTPN12) (AID 2283204)
Chain of Tyrosine-protein phosphatase non-receptor type 12 (Homo sapiens) (Q05209 whole entry, looked up): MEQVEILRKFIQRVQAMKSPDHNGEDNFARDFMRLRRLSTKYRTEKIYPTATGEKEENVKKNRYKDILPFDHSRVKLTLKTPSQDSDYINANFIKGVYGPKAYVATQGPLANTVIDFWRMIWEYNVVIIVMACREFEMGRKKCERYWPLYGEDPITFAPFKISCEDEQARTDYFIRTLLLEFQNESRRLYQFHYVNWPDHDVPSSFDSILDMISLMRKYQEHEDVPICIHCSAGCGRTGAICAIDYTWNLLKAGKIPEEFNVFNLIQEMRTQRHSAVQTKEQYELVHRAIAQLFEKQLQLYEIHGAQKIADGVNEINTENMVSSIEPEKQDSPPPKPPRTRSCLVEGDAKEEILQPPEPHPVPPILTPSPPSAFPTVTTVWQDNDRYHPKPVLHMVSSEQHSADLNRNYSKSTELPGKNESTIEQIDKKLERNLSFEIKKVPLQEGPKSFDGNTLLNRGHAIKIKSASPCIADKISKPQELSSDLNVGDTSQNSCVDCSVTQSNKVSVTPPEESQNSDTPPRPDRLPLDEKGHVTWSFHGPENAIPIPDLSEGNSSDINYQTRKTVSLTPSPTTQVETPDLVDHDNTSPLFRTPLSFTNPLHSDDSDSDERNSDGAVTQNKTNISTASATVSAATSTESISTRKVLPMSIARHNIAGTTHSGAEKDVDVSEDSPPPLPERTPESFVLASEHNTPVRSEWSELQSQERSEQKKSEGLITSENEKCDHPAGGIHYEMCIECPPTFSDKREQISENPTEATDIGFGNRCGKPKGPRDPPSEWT
How it was run: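 Single-concentration duplicates (25 uM) preceded singleton concentration-response up to 50 uM for chemicals passing threshold. Cell-free recombinant PTPN12 activity was read 1.33 h after dosing via fluorescence after mobility-shift separation; loss of signal versus DMSO.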

[3] = biological target: Tyrosine-protein phosphatase non-receptor type 13 (Homo sapiens) (UniProt Q12923); assay: NVS_ENZ_hPTPN13: NovaScreen (NVS) Enzymatic Assay for human Protein Tyrosine Phosphatase Non-receptor Type 13 (PTPN13) (AID 2283205)
Description: NVS_ENZ_hPTPN13 is a biochemical, single-readout assay that uses extracted gene-proteins in a cell-free assay. Measurements were taken 0.5 hour after chemical dosing in a 384-well plate.NVS_ENZ_hPTPN13 is one of one assay component(s) measured or calculated from the NVS_ENZ_hPTPN13 assay. It is designed to make measurements of enzyme activity, a form of enzyme reporter, as detected with fluorescence intensity signals by Fluorescence and electrophoretic mobility shift technology.Data from the assay component NVS_ENZ_hPTPN13 was analyzed into 1 assay endpoint. This assay endpoint, NVS_ENZ_hPTPN13, was analyzed in the positive analysis fitting direction relative to DMSO as the negative control and baseline of activity. Using a type of enzyme reporter, loss-of-signal activity can be used to understand changes in the enzymatic activity as they relate to the gene PTPN13. Furthermore, this assay endpoint can be referred to as a primary readout, because this assay has produced multiple assay endpoints where this one serves a enzymatic activity function. To generalize the intended target to other relatable targets, this assay endpoint is annotated to the phosphatase intended target family, where the subfamily is non-receptor tyrosine phosphatase. […]

[4] = biological target: Tyrosine-protein phosphatase non-receptor type 14 (Homo sapiens) (UniProt Q15678); assay: NVS_ENZ_hPTPN14: NovaScreen (NVS) Enzymatic Assay for human Protein Tyrosine Phosphatase Non-receptor Type 14 (PTPN14) (AID 2283206)
How it was run: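 Fluorescent substrate turnover by recombinant human PTPN14 was measured 0.5 h after compound addition, with substrate and product separated by mobility shift. Single-point screening at 25 uM, then concentration-response up to 50 uM for chemicals meeting threshold (e.g., 30% inhibition).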

[5] = biological target: human Protein Tyrosine Phosphatase Non-receptor Type 2 (PTPN2), PTPN2 (gene 5771) (UniProt P17706); assay: NVS_ENZ_hPTPN2: NovaScreen (NVS) Enzymatic Assay for human Protein Tyrosine Phosphatase Non-receptor Type 2 (PTPN2) (AID 2283207)
Chain of human Protein Tyrosine Phosphatase Non-receptor Type 2 (PTPN2), PTPN2 (gene 5771) (P17706 whole entry, looked up): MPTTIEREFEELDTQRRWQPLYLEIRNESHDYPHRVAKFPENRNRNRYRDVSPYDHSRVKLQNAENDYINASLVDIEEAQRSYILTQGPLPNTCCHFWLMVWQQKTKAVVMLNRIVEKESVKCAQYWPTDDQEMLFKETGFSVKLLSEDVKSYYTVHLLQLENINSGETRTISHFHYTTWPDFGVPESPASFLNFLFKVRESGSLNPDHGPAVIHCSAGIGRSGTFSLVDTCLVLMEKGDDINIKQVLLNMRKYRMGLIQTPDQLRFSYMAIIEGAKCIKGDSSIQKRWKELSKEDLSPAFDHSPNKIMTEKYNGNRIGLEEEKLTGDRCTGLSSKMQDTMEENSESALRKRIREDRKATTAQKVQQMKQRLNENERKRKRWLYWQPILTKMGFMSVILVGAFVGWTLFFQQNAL
Description: (§1) NVS_ENZ_hPTPN2 is a biochemical, single-readout assay that uses extracted gene-proteins in a cell-free assay. Measurements were taken 1 hour after chemical dosing in a 384-well plate.NVS_ENZ_hPTPN2 is one of one assay component(s) measured or calculated from the NVS_ENZ_hPTPN2 assay. It is designed to make measurements of enzyme activity, a form of enzyme reporter, as detected with fluorescence intensity signals by Fluorescence and electrophoretic mobility shift technology.Data from the assay component NVS_ENZ_hPTPN2 was analyzed into 1 assay endpoint. This assay endpoint, NVS_ENZ_hPTPN2, was analyzed in the positive analysis fitting direction relative to DMSO as the negative control and baseline of activity. Using a type of enzyme reporter, loss-of-signal activity can be used to understand changes in the enzymatic activity as they relate to the gene PTPN2. Furthermore, this assay endpoint can be referred to as a primary readout, because this assay has produced multiple assay endpoints where this one serves a enzymatic activity function. To generalize the intended target to other relatable targets, this assay endpoint is annotated to the phosphatase intended target family, where the subfamily is non-receptor tyrosine phosphatase.
Binding assays used specific radioligands (tritiated, iodinated) with non-radioactive competitive displacement ligands in agonist or antagonist protocols (as indicated) and various reference compounds and inhibitors to titrate specific binding to receptors and transporters. Most enzyme assays (CYPs, kinases, phosphatases, proteases, HDACs) used recombinant protein and specific substrates (fluorescence mostly, some colorimetric and radioactive) and inhibitors, followed by a biochemical separation of substrate and product. All assays for the biochemical HTS were initially run in duplicate at a single concentration (10 uM for CYP450 assays and 25 uM for all others). […] Each assay was run with positive and negative controls, and concurrent controls on every plate. The follow-up (secondary) screen tested active chemical-pairs in concentration series, as well as a few additional assays not tested in the primary screen, some selected negative inactives, and several cases re-run in the concentration series for confirmatory purposes.

[6] = biological target: human Protein Tyrosine Phosphatase Non-receptor Type 4 (PTPN4), PTPN4 (gene 5775) (UniProt P29074); assay: NVS_ENZ_hPTPN4: NovaScreen (NVS) Enzymatic Assay for human Protein Tyrosine Phosphatase Non-receptor Type 4 (PTPN4) (AID 2283208)
Chain of human Protein Tyrosine Phosphatase Non-receptor Type 4 (PTPN4), PTPN4 (gene 5775) (P29074 whole entry, looked up): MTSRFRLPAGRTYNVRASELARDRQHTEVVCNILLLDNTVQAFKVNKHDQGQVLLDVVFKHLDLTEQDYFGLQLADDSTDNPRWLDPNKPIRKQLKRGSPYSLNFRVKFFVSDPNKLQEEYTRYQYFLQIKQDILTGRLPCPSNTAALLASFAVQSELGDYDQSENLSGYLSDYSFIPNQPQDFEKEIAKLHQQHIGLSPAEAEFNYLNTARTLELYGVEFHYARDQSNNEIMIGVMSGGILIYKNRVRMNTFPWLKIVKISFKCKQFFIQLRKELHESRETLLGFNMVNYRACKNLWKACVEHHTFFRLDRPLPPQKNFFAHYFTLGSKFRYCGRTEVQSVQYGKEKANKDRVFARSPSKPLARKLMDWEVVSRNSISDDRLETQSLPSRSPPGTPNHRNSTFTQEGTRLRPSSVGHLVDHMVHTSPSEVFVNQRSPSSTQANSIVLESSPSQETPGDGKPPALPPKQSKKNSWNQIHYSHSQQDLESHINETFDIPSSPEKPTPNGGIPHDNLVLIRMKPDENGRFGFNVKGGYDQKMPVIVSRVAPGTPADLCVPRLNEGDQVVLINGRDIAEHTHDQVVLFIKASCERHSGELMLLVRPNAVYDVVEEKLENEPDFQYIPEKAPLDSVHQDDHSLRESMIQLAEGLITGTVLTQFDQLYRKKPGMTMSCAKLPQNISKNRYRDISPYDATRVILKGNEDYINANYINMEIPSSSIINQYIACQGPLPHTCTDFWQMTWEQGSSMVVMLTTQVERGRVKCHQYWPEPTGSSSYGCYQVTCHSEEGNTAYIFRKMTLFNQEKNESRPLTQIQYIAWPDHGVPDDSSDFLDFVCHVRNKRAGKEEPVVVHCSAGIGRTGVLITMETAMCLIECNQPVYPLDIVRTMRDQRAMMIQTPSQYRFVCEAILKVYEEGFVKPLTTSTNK
How it was run: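 Screened in duplicate at 25 uM, with hits then titrated to a top concentration of 50 uM. Recombinant Sf9-derived PTPN4 turnover was read by fluorescence with electrophoretic separation, 1.33 h after compound addition. DMSO served as baseline.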

[7] = biological target: human Protein Tyrosine Phosphatase Non-receptor Type 9 (PTPN9), PTPN9 (gene 5780) (UniProt P43378); assay: NVS_ENZ_hPTPN9: NovaScreen (NVS) Enzymatic Assay for human Protein Tyrosine Phosphatase Non-receptor Type 9 (PTPN9) (AID 2283209)
Description: as §1, with “NVS_ENZ_hPTPN9” for “NVS_ENZ_hPTPN2”, “gene-proteins from SF9” for “gene-proteins”, “1.33 hours” for “1 hour”, “plate.NVS_ENZ_hPTPN9” for “plate.NVS_ENZ_hPTPN2”, “NVS_ENZ_hPTPN9,” for “NVS_ENZ_hPTPN2,”, “PTPN9.” for “PTPN2.”
Binding assays used specific radioligands (tritiated, iodinated) with non-radioactive competitive displacement ligands in agonist or antagonist protocols (as indicated) and various reference compounds and inhibitors to titrate specific binding to receptors and transporters. Most enzyme assays (CYPs, kinases, phosphatases, proteases, HDACs) used recombinant protein and specific substrates (fluorescence mostly, some colorimetric and radioactive) and inhibitors, followed by a biochemical separation of substrate and product. All assays for the biochemical HTS were initially run in duplicate at a single concentration (10 uM for CYP450 assays and 25 uM for all others). […]

[8] = biological target: human Protein Tyrosine Phosphatase Non-receptor Type 6 (PTPN6), PTPN6 (gene 5777) (UniProt P29350); assay: NVS_ENZ_hPTPN6: NovaScreen (NVS) Enzymatic Assay for human Protein Tyrosine Phosphatase Non-receptor Type 6 (PTPN6) (AID 2283210)
How it was run: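 Recombinant human PTPN6 from SF9 cells, enzyme activity followed by fluorescence after mobility-shift separation of substrate and product at 1.33 h. Chemicals first tested at a single 25 uM in duplicate, then confirmed across concentration series; loss of signal relative to DMSO.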

[9] = biological target: human Protein Tyrosine Phosphatase Receptor Type B (PTPRB), PTPRB (gene 5787) (UniProt P23467); assay: NVS_ENZ_hPTPRB: NovaScreen (NVS) Enzymatic Assay for human Protein Tyrosine Phosphatase Receptor Type B (PTPRB) (AID 2283211)
Chain of human Protein Tyrosine Phosphatase Receptor Type B (PTPRB), PTPRB (gene 5787) (P23467 whole entry, looked up): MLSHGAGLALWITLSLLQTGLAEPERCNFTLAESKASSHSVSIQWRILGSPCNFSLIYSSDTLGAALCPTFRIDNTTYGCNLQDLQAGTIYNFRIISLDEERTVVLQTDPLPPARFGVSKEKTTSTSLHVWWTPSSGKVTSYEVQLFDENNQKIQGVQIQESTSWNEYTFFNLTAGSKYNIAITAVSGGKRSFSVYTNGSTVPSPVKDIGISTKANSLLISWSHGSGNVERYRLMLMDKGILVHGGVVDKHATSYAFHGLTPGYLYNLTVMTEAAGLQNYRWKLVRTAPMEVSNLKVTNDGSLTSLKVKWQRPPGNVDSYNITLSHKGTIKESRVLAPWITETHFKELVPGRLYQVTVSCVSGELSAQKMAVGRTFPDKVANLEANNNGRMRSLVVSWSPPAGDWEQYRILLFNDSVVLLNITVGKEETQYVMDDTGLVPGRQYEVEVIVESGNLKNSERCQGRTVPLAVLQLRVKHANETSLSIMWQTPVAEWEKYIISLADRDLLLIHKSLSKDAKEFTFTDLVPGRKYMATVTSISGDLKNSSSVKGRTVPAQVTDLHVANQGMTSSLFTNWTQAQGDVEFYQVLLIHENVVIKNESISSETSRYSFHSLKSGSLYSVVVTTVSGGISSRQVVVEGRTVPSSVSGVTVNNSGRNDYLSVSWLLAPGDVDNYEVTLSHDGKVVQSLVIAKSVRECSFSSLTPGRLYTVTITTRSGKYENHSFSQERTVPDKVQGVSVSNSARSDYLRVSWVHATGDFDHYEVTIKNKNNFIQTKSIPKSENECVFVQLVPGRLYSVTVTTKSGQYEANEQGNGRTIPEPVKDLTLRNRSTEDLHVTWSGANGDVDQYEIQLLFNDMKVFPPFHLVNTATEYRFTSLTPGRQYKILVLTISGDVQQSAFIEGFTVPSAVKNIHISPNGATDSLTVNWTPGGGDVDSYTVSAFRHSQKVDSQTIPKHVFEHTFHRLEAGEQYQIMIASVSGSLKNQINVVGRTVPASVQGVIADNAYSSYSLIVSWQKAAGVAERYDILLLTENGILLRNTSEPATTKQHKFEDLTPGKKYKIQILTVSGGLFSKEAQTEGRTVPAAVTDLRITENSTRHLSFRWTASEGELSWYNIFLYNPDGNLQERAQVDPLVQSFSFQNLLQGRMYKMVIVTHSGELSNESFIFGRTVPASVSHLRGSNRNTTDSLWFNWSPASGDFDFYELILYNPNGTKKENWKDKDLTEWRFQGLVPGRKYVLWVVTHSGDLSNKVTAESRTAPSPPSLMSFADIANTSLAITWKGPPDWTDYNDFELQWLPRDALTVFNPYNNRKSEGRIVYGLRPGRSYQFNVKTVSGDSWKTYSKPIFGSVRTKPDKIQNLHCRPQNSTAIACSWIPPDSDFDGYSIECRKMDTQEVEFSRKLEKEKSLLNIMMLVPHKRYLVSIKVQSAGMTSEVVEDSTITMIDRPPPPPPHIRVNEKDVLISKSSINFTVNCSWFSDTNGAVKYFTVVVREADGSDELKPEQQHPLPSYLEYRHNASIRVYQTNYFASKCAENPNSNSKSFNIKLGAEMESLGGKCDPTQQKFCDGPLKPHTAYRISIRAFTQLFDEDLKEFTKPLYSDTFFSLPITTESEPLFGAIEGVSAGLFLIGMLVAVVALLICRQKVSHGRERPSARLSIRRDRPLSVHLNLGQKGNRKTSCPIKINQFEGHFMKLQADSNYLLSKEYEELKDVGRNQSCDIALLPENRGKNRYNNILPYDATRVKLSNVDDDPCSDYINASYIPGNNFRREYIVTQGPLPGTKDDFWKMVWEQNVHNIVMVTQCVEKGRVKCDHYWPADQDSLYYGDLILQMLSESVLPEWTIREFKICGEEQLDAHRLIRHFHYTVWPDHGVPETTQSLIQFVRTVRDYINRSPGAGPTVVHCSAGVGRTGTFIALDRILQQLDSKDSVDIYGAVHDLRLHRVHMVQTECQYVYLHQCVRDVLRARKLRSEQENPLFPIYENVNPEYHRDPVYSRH
How it was run: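 Recombinant human PTPRB with a fluorescent substrate, product separated by electrophoretic mobility shift; read 1 h after dosing. Primary screen in duplicate at 25 uM; actives then retested in concentration series; loss of signal versus DMSO.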

[10] = biological target: human Protein Tyrosine Phosphatase Receptor Type C (PTPRC), PTPRC (gene 5788) (UniProt P08575); assay: NVS_ENZ_hPTPRC: NovaScreen (NVS) Enzymatic Assay for human Protein Tyrosine Phosphatase Receptor Type C (PTPRC) (AID 2283212)
How it was run: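 Absorbance-based phosphatase activity of human PTPRC protein extracted from yeast was measured 1 h post-dosing. Compounds first tested at 25 uM in duplicate, then those passing threshold in singleton concentration series to 50 uM.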

Compound: CN(C)[C@@H]1C(=O)C(C(N)=O)=C(O)[C@@]2(O)C(=O)C3=C(O)c4c(O)cccc4[C@@](C)(O)[C@H]3[C@H](O)[C@@H]12
- AC50 [1]: 2.52 µM (active) and 1.53 µM (active) and 2.46 µM (active)
- AC50 [2]: 3.91 µM (active) and 18.2 µM (active) and 1.8 µM (active)
- AC50 [3]: 2.9 µM (active)
- AC50 [4]: 26.3 µM (active)
- AC50 [5]: 20.1 µM (active)
- AC50 [6]: 12.1 µM (active)
- AC50 [7]: 2.57 µM (active)
- AC50 [8]: 41.4 µM (active)
- AC50 [9]: 29.7 µM (active) and 10.1 µM (active)
- outcome [9]: inactive
- AC50 [10]: 11.4 µM (active)

Compound: O=C(O)c1cc(Oc2ccc(C(F)(F)F)cc2Cl)ccc1[N+](=O)[O-]
- outcome [4]: inactive

Compound: CC(C)N(C(=O)SCC(Cl)=C(Cl)Cl)C(C)C
- outcome [4]: inactive

Compound: CN1COCN(Cc2cnc(Cl)s2)C1=N[N+](=O)[O-]
- outcome [4]: inactive

Compound: Nc1c(Cl)cc([N+](=O)[O-])cc1Cl
- AC50 [3]: 25 µM (active)
- outcome [5]: inactive

Compound: S=C1NCCN1
- outcome [5]: inactive
- outcome [8]: inactive
- outcome [9]: inactive

Compound: CC[C@H](C)[C@H]1O[C@]2(C=C[C@@H]1C)C[C@@H]1C[C@@H](C/C=C(\C)[C@@H](O[C@H]3C[C@H](OC)[C@@H](O[C@H]4C[C@H](OC)[C@@H](NC)[C@H](C)O4)[C@H](C)O3)[C@@H](C)/C=C/C=C3\CO[C@@H]4[C@H](O)C(C)=C[C@@H](C(=O)O1)[C@]34O)O2
- AC50 [1]: 4.5 nM (active)

Compound: CCCOc1nn(C(=O)NS(=O)(=O)c2ccccc2C(=O)OC)c(=O)n1C
- outcome [6]: inactive

Compound: Cc1ccn2nc(S(=O)(=O)Nc3c(F)cccc3F)nc2n1
- outcome [6]: inactive

Compound: Nc1nc(N)nc(NC2CC2)n1
- outcome [4]: inactive

Compound: CNC(=O)Oc1cccc2c1OC(C)(C)O2
- outcome [4]: inactive

Compound: CC(C)[C@H](C(=O)O[C@H](C#N)c1cccc(Oc2ccccc2)c1)c1ccc(Cl)cc1
- outcome [1]: inactive

Compound: CCNc1nc(Cl)nc(NC(C)(C)C#N)n1
- outcome [4]: inactive
